Results on 40 molecules are retold here after PubChem BioAssay (NCATS).

Results filed as inconclusive are left out. Unmarked numbers belong to inactive results. Calls of active or inactive are those of the source. Calls follow the shape of the dose curve; as a rule, active = well fitted cell-killing curve with a large enough effect; inconclusive = small, poorly fitted or top-dose-only effect, or effect the other way; inactive = flat fitted curve, though single readings scatter. Where a SMILES comes first, the peptide text is derived from it. [ ]: non-standard residue; d: D form. ξ: configuration not given here. ξLac(3-iPr) = CC(C)CC(O)C(=O)O; NMeV = CN[CH](C(=O)O)C(C)C; βAla = NCCC(=O)O
% is scaled to controls: 0 for no effect and ±100 for the full control effect; potency is read from the fitted curve at half-maximal effect.

The test system of this test is CAOV3. As to the kind of experiment: Primary qHTS to identify gynecologic anti-cancer compounds using libraries of approved drugs and bioactive compounds (AID 1345084). Also: nearly all actives have a fitted effect of over 55% in size. The conditions noted are these: Gynecologic cancer cell panel viability, ATPlite luminescence, 48 h; series mostly up to 57.5 µM; activity change, negative = cytotoxicity: at the top concentration. The source says:
National Center for Advancing Translational Sciences [NCATS] Assay Overview: Chemotherapeutic drug responses vary from cancer to cancer and from patient to patient. These variations could be caused by a number of factors including patient genomic background, tumor mutations, tumor heterogeneity, and aspects of drug treatment. Chemotherapeutic drug resistance is also a common issue and can lead to ineffective treatment and patient death. Here we have profiled the cell killing effects of thousands of compounds to characterize the responses in three gynecological cancers, identify cancer-selective compounds, and understand the diversity of responses to these compounds from pan-cancer suppressors to single cell line selective compounds. In this assay, we screened a 7,914 compound drug library that included approved drug and bioactive compounds in six ovarian, three cervical, and […] placental cancer cell lines using the ATPlite assay for cell viability. […] The cervical cancer cell lines included HeLa, Ca Ski, and C-33 A. The placental cancer cell lines included JEG-3. HEK 293T cells were used as the control cell line to determine the selectivity index. ATPlite is a luminescence based assay reliant on the conversion of a luciferase substrate to light in the presence of ATP. As a cytotoxic compound will suppress growth and decrease the number of cells, the concentration of ATP will decrease, and less light signal will be detected in the well.
Assay Protocol Summary: 1,000 cells in 4 uL of media were dispensed into white, solid bottom 1536-well plates using a Multidrop Combi (Thermo Scientific). The Assay plates were incubated for 16 hours at 37 C with 5% CO2 in assay plates, followed by the addition of 23 nL of DMSO or drug dissolved in DMSO. Each compound was assayed in five concentrations (0.092, 0.46, 2.3, 11.5, and 57.5 uM), using the automated Wako 1536 Pin Tool workstation and incubated at 37 C with 5% CO2 48 hours. 4 uL of ATPlite, the ATP monitoring reagent, was then added to the each well of the assay plates using the Multidrop Combi reagent dispenser followed by incubation for 15 minutes at room temperature. The resulting luminescence was measured using the ViewLux plate reader.
In general terms: qHTS replaces the single test concentration by a dilution series.
Regarding `CC(=O)OC1C(O)CC2(C)C(CCC(C)C23Cc2c(O)cc(CO)c(C=O)c2O3)C1(C)C` (stereo not given), the “activity change, negative = cytotoxicity” value is 0.274% [at 25.3 µM].
Same read-out and setting: the result for `COc1cc(/C=C/CO)cc(OC)c1O[C@@H]1O[C@H](CO[C@@H]2O[C@H](CO)[C@@H](O)[C@H](O)[C@H]2O)[C@@H](O)[C@H](O)[C@H]1O` reads 35.6% [at 25.3 µM].
Consider `COc1cc2nc(N3CCC(N4CCCCC4)CC3)nc(NC3CCCCCC3)c2cc1OC`, for which the Potency was 7.08 µM (active).
As for `C=C(C)C1CCC2(C(=O)O)CCC3(C(=O)O)C(CCC4C5(C)CCC(O)C(C)(C(=O)O)C5CCC43C)C12` (stereo not given), the “activity change, negative = cytotoxicity” value is -10.4% [at 25.3 µM].
The same measure, in the same setting: the result for `CC(=O)c1cc(C(=O)N[C@@H](C)Cn2ccc(-c3ccc(C#N)c(Cl)c3)n2)[nH]n1` reads -18.2%; that for `COc1ncc2cc(C(=O)Nc3cc(C(=O)NCc4cccc(Cl)c4)ccc3Cl)c(=O)[nH]c2n1`, -0.732%.
Consider `Cc1c(F)cc(C(=O)NC2CC2)cc1-c1c(F)cn2c(C(C)(C)C)nnc2c1F`, for which the “activity change, negative = cytotoxicity” value was -5.46%.
Same read-out and setting: the result for `N[C@@]1(C(=O)O)CC[C@H]2[C@H](C(=O)O)[C@H]21` reads -21.7%; that for `C=C1CCC2C(C)(COC(C)=O)CCCC2(C)C1CCC(C)CC(=O)O` (stereo not given), 4.23% [at 38.5 µM].
Still for that read-out and setting: the result for `C[C@@H]1C(=O)O[C@H]2[C@H](O)C34[C@H]5C[C@@H](C(C)(C)C)C36[C@@H](OC(=O)[C@@H]6O)O[C@@]4(C(=O)O5)[C@@]12O` (stereo not given in full) reads 3.62% [at 25.3 µM].
As to `CC1(C)CCCC2(C)C(CO)C(CO)=CCC12` (stereo not given), the “activity change, negative = cytotoxicity” value is -2.59%.
The same measure, in the same setting: as for `COc1c(/C=C/C(C)(C)O)ccc2c1C(=O)OCc1cc(C)cc(O)c1O2`, the figure is -0.667% [at 38.5 µM]; as for `C=C1[C@@H]2CC[C@@H]3[C@@](CCC4C(C(=O)O)(C(=O)O)C[C@@H](O[C@@H]5O[C@H](CO)[C@@H](O)[C@H](O)[C@H]5OC(=O)CC(C)C)C[C@]43C)(C2)[C@H]1O` (stereo not given in full), -20.2% [at 25.3 µM].
As for `CC1(C)CC(=O)C2=C(C1)NC(=S)NC2c1cccc(O)c1` (stereo not given), the Potency is 3.55 µM (active).
As to `OC[C@H]1O[C@@H](Oc2cc(O)c3c(c2)O[C@@H](c2ccc(O)cc2)[C@H](O)C3)[C@H](O)[C@@H](O)[C@@H]1O`, the “activity change, negative = cytotoxicity” value is -2.64% [at 25.3 µM].
On the same count and under the same terms, as for `C=CC(C)(C)c1[nH]c2cc3c(cc2c1CC1NC(=O)C2CCCN2C1=O)C=CC(C)(C)O3` (stereo not given), the figure is -3.13% [at 25.3 µM]; as for `CC(C)(F)C[C@@H](N[C@@H](c1ccc(-c2ccc(S(C)(=O)=O)cc2)cc1)C(F)(F)F)C(=O)NC1(C#N)CC1`, 2.17%.
On the same count and under the same terms, as for `O=C(O)c1ccccc1NCCc1ccccc1`, the figure is 5.36%.
As to `COc1cc(C(=O)O)ccc1OC1OC(CO)C(O)C(O)C1O` (stereo not given), the “activity change, negative = cytotoxicity” value was 15.3% [at 38.5 µM].
Still for that read-out and setting: the result for `O=C(O)c1ccc(CN2CCC(CN[C@@H]3C[C@H]3c3ccccc3)CC2)cc1` reads 18.9%; that for `CC(=O)OC1C[C@@]2(C)[C@@H](CC[C@@H](C)[C@]23Cc2c(O)cc4c(c2O3)CNC4=O)C(C)(C)[C@@H]1O` (stereo not given in full), -24.4% [at 25.3 µM].
On to `Cn1nnc(-c2ccc(-c3ccc(N4C[C@H](COP(=O)(O)O)OC4=O)cc3F)cn2)n1`, for which the “activity change, negative = cytotoxicity” value was -38.8%.
Still for that read-out and setting: the result for `Cc1nc2ccc(Oc3ccc(F)cc3)cc2c(=O)n1C[C@H]1CCCN(C(C)C)C1` reads 25.5%.
On the same count and under the same terms, the result for `CCC(C)/C=C(C)/C=C/c1cc2c(cn1)C(=O)C(C)(OC(C)=O)C(O)=C2Cl` (stereo not given) reads 4.41% [at 38.5 µM]; that for `CC(C)S(=O)(=O)NC[C@H](C)c1ccc(NC(=O)c2cc(F)cc(F)c2)cc1`, -0.449%.
For the molecule `CCN1CCN(Cc2ccc(NC(=O)c3ccc(C)c(NC(=O)c4cncc(-c5cccs5)c4)c3)cc2C(F)(F)F)CC1`, the Potency was 10 µM (active).
In the case of `C=C(C(=O)OC)C1C(O)CC2(C)C(O)CCC(=O)C2C1O` (stereo not given), the “activity change, negative = cytotoxicity” value is -33.2%.
Still for that read-out and setting: the result for `COC(=O)/C=C/C12COC(C)(C)C1C(O)C(OC(C)=O)C1(C)C2CCC2(C)C(c3ccoc3)OC(=O)C3OC321` (stereo not given) reads 1.28% [at 25.3 µM].
Same read-out and setting: the result for `C=CC(C)(C)c1[nH]c2cc3c(cc2c1CC1NC(=O)C2=CCCN2C1=O)C=CC(C)(C)O3` (stereo not given) reads -2.37% [at 25.3 µM]; that for `CC(C)CC1OC(=O)C2CCCN2C(=O)CCNC(=O)C(Cc2ccccc2)NC(=O)C(C(C)C)N(C)C(=O)C(C(C)C)N(C)C1=O` (stereo not given) (cyclo([ξLac(3-iPr)][NMeV][NMeV]F[βAla]P); configuration not given here), -7.1% [at 25.3 µM].
With `Cn1ncnc1COc1nn2c(-c3cc(F)ccc3F)nnc2cc1C(C)(C)C`, the “activity change, negative = cytotoxicity” value is -9.19%.
Still for that read-out and setting: as for `OC[C@H]1O[C@@H](OC(CCCCc2ccc(O)cc2)CCc2ccc(O)cc2)[C@H](O)[C@@H](O)[C@@H]1O` (stereo not given in full), the figure is -0.759% [at 25.3 µM]; as for `CO[C@H]1C[C@@H]2CC[C@@H](C)[C@@](O)(O2)C(=O)C(=O)N2CCCC[C@H]2C(=O)O[C@H]([C@H](C)C[C@@H]2CC[C@H](n3cnnn3)[C@H](OC)C2)CC(=O)[C@H](C)/C=C(\C)[C@@H](O)[C@@H](OC)C(=O)[C@H](C)C[C@H](C)/C=C/C=C/C=C/1C`, -17.3% [at 25.3 µM]; as for `CC(/C=C/C1=CC2=CC(=O)C(C)(O)C(O)C2=CO1)=C\C(C)CCO` (stereo not given), -1.14% [at 38.5 µM].
The same measure, in the same setting: the result for `CC(C)Oc1ccc(C(=O)NC(CNC(=O)CN(C)C)Cc2ccc(-c3cn4cccc(C(C)O)c4n3)cc2)cc1Cl` (stereo not given) reads 1.27%; that for `C[C@]12C=C[C@@]3(CCC4[C@](C)(CO)CCC[C@@]4(C)C3CC1)C2` (stereo not given in full), 3.73%; that for `C=C(C(=O)O)C1CCC2(C)CCC(O)C(C)(O)C2C1` (stereo not given), 28.8%.
Still for that read-out and setting: the result for `CC(=O)c1c(O)cc(O[C@@H]2O[C@H](CO)[C@@H](O)[C@H](O)[C@H]2O)cc1O` reads -6.15% [at 38.5 µM]; that for `C=C(CO[C@@H]1O[C@H](CO[C@@H]2OC[C@](O)(CO)[C@H]2O)[C@@H](O)[C@H](O)[C@H]1O)C1Cc2cc(C(C)=O)ccc2O1` (stereo not given in full), 5.62% [at 25.3 µM].
For the molecule `CC1=CC(=O)CC(C)(CO)C1(O)/C=C/C(C)O[C@@H]1O[C@H](CO)[C@@H](O)[C@H](O)[C@H]1O` (stereo not given in full), the “activity change, negative = cytotoxicity” value is 31% [at 25.3 µM].
